Source: PubChem BioAssay

Biological target: Tumor necrosis factor receptor superfamily member 10B (Homo sapiens) (UniProt O14763)
Assay: TRAIL sensitizers in caspase-8 expressing neuroblastoma cells, dose response, NB7 cells plus caspase-8, luminescence, panel (AID 652002)
Conditions: NB7 neuroblastoma +caspase-8, TRAIL sensitization, luminescence viability, NB7+Caspase-8, with TRAIL, run 1; at 12.5 µM (top of the series)

Sequence of Tumor necrosis factor receptor superfamily member 10B (Homo sapiens) (O14763 whole entry, looked up): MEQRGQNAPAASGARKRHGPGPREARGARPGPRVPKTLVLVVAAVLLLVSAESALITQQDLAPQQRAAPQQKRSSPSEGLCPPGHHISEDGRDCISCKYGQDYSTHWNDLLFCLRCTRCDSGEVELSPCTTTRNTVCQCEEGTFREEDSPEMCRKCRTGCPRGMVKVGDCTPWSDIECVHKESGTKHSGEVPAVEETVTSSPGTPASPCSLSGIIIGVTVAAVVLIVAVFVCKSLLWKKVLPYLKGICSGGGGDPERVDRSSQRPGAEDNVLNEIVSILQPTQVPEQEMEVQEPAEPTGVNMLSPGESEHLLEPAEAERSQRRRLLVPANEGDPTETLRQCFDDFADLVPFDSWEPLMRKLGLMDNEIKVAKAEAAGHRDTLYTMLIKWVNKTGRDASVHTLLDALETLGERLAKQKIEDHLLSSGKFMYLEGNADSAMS

Compound | activity, % sensitization
COc1ccc(OCC(=O)N/N=C/C=C/c2ccccc2)cc1 | 44.7%
COc1ccc(-c2cc(C(=O)N/N=C/c3cccnc3)c3ccccc3n2)cc1 | 22.7%
CC(C)(C)OC(=O)NCc1ccc(NC(=O)c2nc[nH]c2C(=O)N[C@@H](Cc2ccccc2)C(=O)OCc2ccccc2)cc1 | -11%
CCSc1ccc(-c2ccc(C)cc2)nn1 | 47.8%
O=C(NC1=NCCS1)c1cc2ccccc2o1 | 45.6%
CCOc1ccc(NC(=O)c2ccco2)cc1 | 43%
CCCCC1CCC(C(=O)N(CCC(C)C)c2c(N)n(CCCC)c(=O)[nH]c2=O)CC1 (stereo not drawn) | -14.2%
Cc1nc2cc(NC(=O)Nc3cccc([N+](=O)[O-])c3)ccc2n1C | 44.4%
O=C(Nc1ccc2c(c1)OCO2)c1ccc2c(c1)OCO2 | 46.4%
CCC(C)c1ccc(O)c(NC(=S)NC(=O)c2cccs2)c1 (stereo not drawn) | 40.5%
O=C(Nc1ccc2ccccc2c1)c1ccc(Cl)cc1 | 33.9%
CCOC(=O)c1sc(NC(=O)Nc2ccc(F)cc2)nc1C | 29%

Biological target: Tumor necrosis factor receptor superfamily member 10B (Homo sapiens) (UniProt O14763)
Assay: as above
Conditions: NB7 neuroblastoma +caspase-8, TRAIL sensitization, luminescence viability, NB7+Caspase-8, with TRAIL, run 2; at 12.5 µM (top of the series)

Compound | activity, % sensitization
COc1ccc(OCC(=O)N/N=C/C=C/c2ccccc2)cc1 | 46.1%
COc1ccc(-c2cc(C(=O)N/N=C/c3cccnc3)c3ccccc3n2)cc1 | 33.2%
CC(C)(C)OC(=O)NCc1ccc(NC(=O)c2nc[nH]c2C(=O)N[C@@H](Cc2ccccc2)C(=O)OCc2ccccc2)cc1 | 1.84%
CCSc1ccc(-c2ccc(C)cc2)nn1 | 52.9%
O=C(NC1=NCCS1)c1cc2ccccc2o1 | 47%
CCOc1ccc(NC(=O)c2ccco2)cc1 | 43.3%
CCCCC1CCC(C(=O)N(CCC(C)C)c2c(N)n(CCCC)c(=O)[nH]c2=O)CC1 (stereo not drawn) | -10.1%
Cc1nc2cc(NC(=O)Nc3cccc([N+](=O)[O-])c3)ccc2n1C | 49.5%
O=C(Nc1ccc2c(c1)OCO2)c1ccc2c(c1)OCO2 | 44.3%
CCC(C)c1ccc(O)c(NC(=S)NC(=O)c2cccs2)c1 (stereo not drawn) | 49.3%
O=C(Nc1ccc2ccccc2c1)c1ccc(Cl)cc1 | 31.4%
CCOC(=O)c1sc(NC(=O)Nc2ccc(F)cc2)nc1C | 12.6%

Tested on: not listed separately
Assay: as above
Conditions: NB7 neuroblastoma +caspase-8, no TRAIL, compound-alone cytotoxicity counter-screen, luminescence viability, NB7+Caspase-8, run 1; at 12.5 µM (top of the series) unless noted

Compound | activity, % sensitization
COc1ccc(OCC(=O)N/N=C/C=C/c2ccccc2)cc1 | 31.1%
COc1ccc(-c2cc(C(=O)N/N=C/c3cccnc3)c3ccccc3n2)cc1 | 21.2%
CC(C)(C)OC(=O)NCc1ccc(NC(=O)c2nc[nH]c2C(=O)N[C@@H](Cc2ccccc2)C(=O)OCc2ccccc2)cc1 | -8.6%
CCSc1ccc(-c2ccc(C)cc2)nn1 | 5.62%
O=C(NC1=NCCS1)c1cc2ccccc2o1 | 8.75%
CCOc1ccc(NC(=O)c2ccco2)cc1 | 45.1%
CCCCC1CCC(C(=O)N(CCC(C)C)c2c(N)n(CCCC)c(=O)[nH]c2=O)CC1 (stereo not drawn) | -5.24%
Cc1nc2cc(NC(=O)Nc3cccc([N+](=O)[O-])c3)ccc2n1C | 0.985%
O=C(Nc1ccc2c(c1)OCO2)c1ccc2c(c1)OCO2 | 50.5%
CCC(C)c1ccc(O)c(NC(=S)NC(=O)c2cccs2)c1 (stereo not drawn) | 56.2%
O=C(Nc1ccc2ccccc2c1)c1ccc(Cl)cc1 | 13%
CCOC(=O)c1sc(NC(=O)Nc2ccc(F)cc2)nc1C | -5.48%

Tested on: not listed separately
Assay: as above
Conditions: NB7 neuroblastoma +caspase-8, no TRAIL, compound-alone cytotoxicity counter-screen, luminescence viability, NB7+Caspase-8, run 2; at 12.5 µM (top of the series) unless noted

Compound | activity, % sensitization
COc1ccc(OCC(=O)N/N=C/C=C/c2ccccc2)cc1 | 41.1%
COc1ccc(-c2cc(C(=O)N/N=C/c3cccnc3)c3ccccc3n2)cc1 | 40.4%
CC(C)(C)OC(=O)NCc1ccc(NC(=O)c2nc[nH]c2C(=O)N[C@@H](Cc2ccccc2)C(=O)OCc2ccccc2)cc1 | -21.5%
CCSc1ccc(-c2ccc(C)cc2)nn1 | 35.8%
O=C(NC1=NCCS1)c1cc2ccccc2o1 | 39.6%
CCOc1ccc(NC(=O)c2ccco2)cc1 | 31.6%
CCCCC1CCC(C(=O)N(CCC(C)C)c2c(N)n(CCCC)c(=O)[nH]c2=O)CC1 (stereo not drawn) | -5.58%
Cc1nc2cc(NC(=O)Nc3cccc([N+](=O)[O-])c3)ccc2n1C | 3.35%
O=C(Nc1ccc2c(c1)OCO2)c1ccc2c(c1)OCO2 | 33.4%
CCC(C)c1ccc(O)c(NC(=S)NC(=O)c2cccs2)c1 (stereo not drawn) | 41.9%
O=C(Nc1ccc2ccccc2c1)c1ccc(Cl)cc1 | -8.49%
CCOC(=O)c1sc(NC(=O)Nc2ccc(F)cc2)nc1C | -3.68%
